What follows are compounds tested on HGGX39 (paediatric high-grade glioma line) (assay: growth inhibition (% activity, log2 RLU normalised to DMSO / staurosporine); higher = more growth inhibition). Details: 33 µM.
Outline: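 On Geltrex-coated 384-well plates, pHGG cell lines and H9-derived neural stem cells were grown with approved drugs pinned in at a single final concentration of about 33 μM, in triplicate, for 7 days at 37 °C, 5% CO2. Per-plate normalisation of log2-transformed CellTiter-Glo luminescence to % activity between solvent and positive control wells followed. Each growth-inhibition value is the median over the replicates.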
Compound `C[N+](C)(C)CCCCCCCCCC[N+](C)(C)C` has a growth inhibition of 3.26%. `CC(=O)O[C@H]1C[C@@H]2CC[C@@H]3[C@H](CC[C@@]4(C)[C@H]3C[C@H]([N+]3(C)CCCCC3)[C@@H]4OC(C)=O)[C@@]2(C)C[C@@H]1[N+]1(C)CCCCC1` gave a growth inhibition of -0.431%. `CN(C)C(=O)Oc1ccc[n+](C)c1` was tested, and the growth inhibition was 0.907%. `CN1c2ccccc2C(NCCCCCCC(=O)O)c2ccc(Cl)cc2S1(=O)=O` (configuration not stated) showed a growth inhibition of -0.419%. `O=c1[nH]c2ccccc2n1CCCN1CCC(n2c(=O)[nH]c3cc(Cl)ccc32)CC1` was tested, and the growth inhibition was 3.76%. Compound `C[N+]1(C)CCCC(OC(=O)C(O)(c2ccccc2)c2ccccc2)C1` (configuration not stated) has a growth inhibition of -0.329%. Work on `CNC1CC(N)C(O)C(OC2OC(CO)C(O)C3OC4(OC(C(N)CO)C(O)C(O)C4O)OC23)C1O` (configuration not stated) yielded a growth inhibition of -0.261%. Compound `CN1C(=O)CCS(=O)(=O)C1c1ccc(Cl)cc1` (configuration not stated) has a growth inhibition of 2.2%. For `CN(C)C(=O)Oc1cccc([N+](C)(C)C)c1`, the growth inhibition was -0.512%. `CCC1=C[C@H]2CN3CCc4c([nH]c5ccccc45)[C@](C(=O)OC)(C2)[C@H]13` showed a growth inhibition of -1.76%. For `NCC(O)c1ccc(O)cc1` (configuration not stated), the growth inhibition was 2.12%. With `CCCN1C[C@H](CSC)C[C@@H]2c3cccc4[nH]cc(c34)C[C@H]21` the growth inhibition was 1.29%. `CN1C(=O)COc2c(C(=O)NC3CN4CCC3CC4)cc(Cl)cc21` (configuration not stated) gave a growth inhibition of 2.32%. `Cn1c(CCCC(=O)O)nc2cc(N(CCCl)CCCl)ccc21` showed a growth inhibition of 4.99%. Compound `CC(=O)OC12COC1CC(O)C1(C)C(=O)C(O)C3=C(C)C(O)CC(O)(C(OC(=O)c4ccccc4)C21)C3(C)C` (configuration not stated) has a growth inhibition of 14.7%. Work on `CC(=O)OC1CN2CCC1CC2` (configuration not stated) yielded a growth inhibition of 1.15%. In the case of `CC[C@@]1(O)C(=O)OCc2c1cc1n(c2=O)Cc2cc3ccccc3nc2-1`, the growth inhibition is reported as 39.5%.

From the supplement of paper PMC8253809
